Among the test systems are HOP-92 NSCLC; K-562 leukemia; MALME-3M melanoma; RXF 393 renal; UACC-257 melanoma; SK-MEL-28 melanoma; SK-MEL-2 melanoma; SN12C renal; TK-10 renal; CAKI-1 renal; A498 renal; RPMI-8226 leukemia; OVCAR-3 ovarian; BT-549 breast; MDA-MB-435 melanoma; HCC-2998 colon.
What all share (test): NCI-60 one-dose screen, 48 h (100 = growth as untreated, 0 = no growth, -100 = all killed)
What all share (settings): 10 µM

Where “and” joins values, the source holds several entries; their conditions need not be identical. Equal entries are not always repeated. Compounds without any hit were thinned out: in the full panel of roughly 83,000, 20% have a hit.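 Plates (96-well) were seeded with cells, treated with compound at one concentration, and incubated for 48 hours before percent growth was determined.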 Calls of active or inactive are those of the source. The calls were made as follows: active = growth percent below 10; inactive = the rest.

In the case of `C/C=C/CC(C)C(O)[C@H](NC(=O)[C@@H]1CCCN1C(=O)C(C)(C)NC(=O)CCCCCCCCC)C(=O)N[C@@](C)(CC)C(=O)N[C@@H](CCC(N)=O)C(=O)N[C@H](CCC(N)=O)C(=O)NC(C)(C)C(=O)N[C@@](C)(CC)C(=O)N[C@@H](CCC(N)=O)C(=O)N[C@H](CC(C)C)C(=O)N[C@H](CO)CC(C)C` (some centres undefined), the growth is 91.5% (inactive) and -58.8% (active) in the experiment on HOP-92 NSCLC; 90.4% (inactive) and 4.32% (active) in the experiment with K-562 leukemia; 93.8% (inactive) and -92.9% (active) in the experiment on MALME-3M melanoma; 129% (inactive) and -75.3% (active) with RXF 393 renal; 108% (inactive) and -83% (active) in the experiment with UACC-257 melanoma; 104% (inactive) and -100% (active) in the experiment on SK-MEL-28 melanoma. Further, the growth was 121% (inactive) and -72.1% (active) in the experiment with SK-MEL-2 melanoma; 101% (inactive) and -44.1% (active) with SN12C renal; 108% (inactive) and -53.4% (active) in the experiment on TK-10 renal; 99.7% (inactive) and -21.7% (active) with CAKI-1 renal; 97.3% (inactive) and -52.9% (active) in the experiment with A498 renal; 103% (inactive) and -46.2% (active) with RPMI-8226 leukemia. Also, the growth was 8.27% (active) with OVCAR-3 ovarian; -79.6% (active) in the experiment with BT-549 breast; 105% (inactive) and -93.7% (active) in the experiment on MDA-MB-435 melanoma; 116% (inactive) and -19.6% (active) in the experiment on HCC-2998 colon.

In the case of `C=C1[C@@H](C)C2[C@H](Cc3ccccc3)NC(=O)[C@]23[C@H](OC(C)=O)/C=C/[C@@](C)(O)C(=O)[C@@H](C)C/C=C/[C@H]3[C@@H]1O` (some centres undefined), the growth with HOP-92 NSCLC is -37.8% (active); in the experiment on K-562 leukemia, 76.1% (inactive); in the experiment on MALME-3M melanoma, 81.2% (inactive); with RXF 393 renal it was -1.19% (active); with SK-MEL-28 melanoma, 87.1% (inactive); in the experiment on SK-MEL-2 melanoma, 81.5% (inactive). Moreover, the growth was 79% (inactive) with SN12C renal; 26.4% (inactive) in the experiment with TK-10 renal; -18.8% (active) in the experiment on A498 renal; 19.8% (inactive) with RPMI-8226 leukemia; 81.2% (inactive) with OVCAR-3 ovarian; 12.4% (inactive) in the experiment with BT-549 breast. The figures for the growth in the experiment on MDA-MB-435 melanoma and in the experiment with HCC-2998 colon were 64.1% (inactive) and 78.5% (inactive), respectively.

With `CC1=C[C@H]2O[C@@H]3C[C@@H](O)[C@](C)([C@@]2(C)CC1)[C@@]31CO1`, the growth is 41.3% (inactive) in the experiment on HOP-92 NSCLC; 18.5% (inactive) with K-562 leukemia; 21% (inactive) with MALME-3M melanoma; 15.3% (inactive) with RXF 393 renal; 27.1% (inactive) with SK-MEL-28 melanoma; 22.6% (inactive) in the experiment with SK-MEL-2 melanoma. The growth was 25.4% (inactive) in the experiment on SN12C renal; 52.8% (inactive) with TK-10 renal; 39.2% (inactive) in the experiment on A498 renal; 29.3% (inactive) in the experiment with RPMI-8226 leukemia; 38.9% (inactive) in the experiment on OVCAR-3 ovarian; 21.1% (inactive) with BT-549 breast. The growth was 21.1% (inactive) with MDA-MB-435 melanoma and 18.2% (inactive) with HCC-2998 colon.

Regarding `N#Cc1nc(-c2ccccc2)oc1N1CCC(S(=O)(=O)F)CC1`, the growth in the experiment with HOP-92 NSCLC was 94.2% (inactive); in the experiment with K-562 leukemia, 103% (inactive); with MALME-3M melanoma, 98.9% (inactive); with RXF 393 renal it was 92.3% (inactive); in the experiment with UACC-257 melanoma, 107% (inactive); in the experiment with SK-MEL-28 melanoma, 104% (inactive). In addition, the growth with SK-MEL-2 melanoma is 120% (inactive); in the experiment on SN12C renal, 100% (inactive); in the experiment on TK-10 renal, 113% (inactive); with CAKI-1 renal, 100% (inactive); in the experiment with A498 renal it was 108% (inactive); with RPMI-8226 leukemia it was 101% (inactive). The growth with BT-549 breast was 108% (inactive); in the experiment with MDA-MB-435 melanoma it was 98.8% (inactive); in the experiment with HCC-2998 colon, 104% (inactive).

`CC1=C[C@H]2O[C@@H]3C[C@H]4OC(=O)/C=C\C=C\[C@H]([C@@H](C)O)OCC[C@@H](C)[C@H](O)C(=O)OC[C@@]2(CC1)[C@]4(C)[C@]31CO1`: the growth with HOP-92 NSCLC was -22% (active); with K-562 leukemia, -10.1% (active); in the experiment on MALME-3M melanoma it was -67.9% (active); in the experiment with RXF 393 renal, -73.7% (active); in the experiment with SK-MEL-28 melanoma, -49.1% (active); in the experiment on SK-MEL-2 melanoma it was -53.2% (active). The growth in the experiment on SN12C renal is -19% (active); with TK-10 renal, -25.4% (active); in the experiment on A498 renal it was -80.6% (active); in the experiment with RPMI-8226 leukemia, -28.7% (active); in the experiment on OVCAR-3 ovarian it was -18.2% (active); in the experiment with BT-549 breast, -24.8% (active). Besides, the figures for the growth in the experiment on MDA-MB-435 melanoma and in the experiment on HCC-2998 colon were -85.2% (active) and -59.9% (active), respectively.

With `CC1=C(CN(O)C(N)=O)C2=C(C)C3(CC3)[C@@](C)(O)C(=O)C2=C1`, the growth in the experiment with HOP-92 NSCLC was -21.1% (active); with K-562 leukemia, 95.4% (inactive); with MALME-3M melanoma, -39.2% (active); with RXF 393 renal, -78.9% (active); with UACC-257 melanoma, -14.7% (active); with SK-MEL-28 melanoma, -33% (active). Further, the growth was -47.8% (active) with SK-MEL-2 melanoma; 15.4% (inactive) in the experiment with SN12C renal; -15% (active) in the experiment with TK-10 renal; -3.78% (active) in the experiment on CAKI-1 renal; -82% (active) in the experiment with A498 renal; 91.5% (inactive) with RPMI-8226 leukemia. Also, the growth with OVCAR-3 ovarian is -26.9% (active); in the experiment with BT-549 breast, -24.5% (active); in the experiment on MDA-MB-435 melanoma, -20.2% (active); in the experiment with HCC-2998 colon it was -53.2% (active).

In the case of `O=C(CCCc1ccc(N(CCCl)CCCl)cc1)OCc1ccccc1`, the growth was 103% (inactive) in the experiment with HOP-92 NSCLC; 93.8% (inactive) in the experiment on K-562 leukemia; 92% (inactive) with MALME-3M melanoma; 109% (inactive) in the experiment with RXF 393 renal; 94.1% (inactive) in the experiment with UACC-257 melanoma; 101% (inactive) in the experiment with SK-MEL-28 melanoma. Also, the growth with SK-MEL-2 melanoma was 111% (inactive); in the experiment on SN12C renal, 79.1% (inactive); in the experiment with TK-10 renal, 107% (inactive); in the experiment with CAKI-1 renal it was 73.7% (inactive); in the experiment on A498 renal it was 98.5% (inactive); in the experiment with RPMI-8226 leukemia, 96.3% (inactive). The growth in the experiment with BT-549 breast was 95.5% (inactive); in the experiment with MDA-MB-435 melanoma, 94.4% (inactive); in the experiment with HCC-2998 colon it was 101% (inactive).

Take `N#Cc1c(-n2c(Br)c(Br)c3cc(Br)ccc32)[nH]c2c(Br)cc(Br)cc12`: the growth was -31.4% (active) with HOP-92 NSCLC; 7.11% (active) in the experiment on K-562 leukemia; -17.4% (active) with MALME-3M melanoma; -31.7% (active) in the experiment on RXF 393 renal; -23.8% (active) in the experiment with UACC-257 melanoma; 5.46% (active) with SK-MEL-28 melanoma. In addition, the growth was -61.2% (active) in the experiment on SK-MEL-2 melanoma; 0.622% (active) in the experiment with SN12C renal; -2.55% (active) in the experiment on TK-10 renal; -3.39% (active) in the experiment with CAKI-1 renal; -73% (active) in the experiment with A498 renal; -3.21% (active) in the experiment with RPMI-8226 leukemia. For the same molecule, the growth with BT-549 breast was -54.7% (active); in the experiment on MDA-MB-435 melanoma, -0.901% (active); in the experiment on HCC-2998 colon it was 2.82% (active).

For the origin of these results see PubChem BioAssay (NCI).
